ATXN2 expr inh: Primary qHTS for Inhibitors of ATXN expression. HEK-293 ATXN2-luciferase reporter, luminescence, 24 h. Potency, µM (titrated, usually from 57 µM), for inactives: at the top dose activity change, negative = inhibition, hits mostly inhibitors. actives 0.72% (n = 360,000); also: % is scaled to controls: 0 for no effect and ±100 for the full control effect; nearly all actives have a fitted effect of over 55% in size
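ATXN2-luciferase reporter cells (luciferase flanked by upstream and downstream ATXN2 gene portions) were treated 24 h at 37 °C with compounds at up to 57 uM. SteadyGlo luminescence gave expression; GF-AFC fluorescence gave viability.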
KB-V1 cytotox: qHTS assay for MDR1-selective chemotherapeutics: Primary screen using the drug-selected MDR subline cells KB-V1 | KB-V1 MDR cells viability, CellTiter-Glo, 72 h | Potency, µM (top dose mostly 46.1 µM), actives largely listed as cytotoxic | actives 3.4% (n = 400,000); also: % is scaled to controls: 0 for no effect and ±100 for the full control effect; nearly all actives have a fitted effect of over 60% in size
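Cells of the MDR subline KB-V1 are plated, dosed with compound at multiple concentrations, and incubated 72 h at 37 degrees C; CellTiter-Glo is then added and luminescence read after 10 min.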
HepG2 viability: qHTS for Inhibitors of TGF-b: Cytotox Counterscreen; HepG2 CAGA-GFP viability, ATP luminescence, 18 h; actives 0.76% (n = 410,000); AID 588856, 2011; Potency, µM (titrated, usually from 46.1 µM), without a hit: at the highest dose activity change, negative = cytotoxicity, most hits filed as cytotoxic
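CellTiter-Glo luminescence gave cytotoxicity after 18 hours at 37 degrees C. The cells were HepG2 CAGA-GFP in 1% FBS DMEM, stimulated with 500 pg/mL TGF-beta after compound addition. %Activity was normalised to no-cell wells (complete cell-killing) and DMSO (no toxicity), and curves were fitted and classified.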
TGFb SMAD3 inh: qHTS for Inhibitors of TGF-b | AID 588855, 2011 | actives 1.2% (n = 410,000) | Potency, µM (top dose mostly 46.1 µM), without a hit: top-dose activity, negative = inhibition, hits mostly inhibitors | HepG2 CAGA-GFP TGF-b/SMAD3 reporter, GFP fluorescence, 18 h; TGF-beta stimulated, 500 pg/mL final; also: % is scaled to controls: 0 for no effect and ±100 for the full control effect; nearly all actives have a fitted effect of over 65% in size
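Inhibition of TGF-beta-driven CAGA-GFP reporter expression in HEPG2 cells is measured by cellular GFP fluorescence after 18 h stimulation with 500 pg/mL recombinant TGF-beta in 1% FBS medium at 37 degrees C.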
KB-3-1 tox: qHTS assay for MDR1-selective chemotherapeutics: Primary screen using the parental adenocarcinoma cell KB-3-1; KB-3-1 viability, CellTiter-Glo ATP luminescence, 72 h; Potency, µM (top dose mostly 46.1 µM), hits mostly cytotoxic; actives 1.4% (n = 400,000); also: % is scaled to controls: 0 for no effect and ±100 for the full control effect; nearly all actives have a fitted effect of over 60% in size
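Multi-concentration cytotoxicity screen in KB-3-1 cells grown in DMEM lacking phenol red with 10% FBS. After 72 h at 37 °C with compound, ATP-dependent luminescence was recorded.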
S2 tox: Viability Counterscreen for Primary qHTS for Inhibitors of ATXN expression. S2 cells (HEK-293 line with an ATXN2-luciferase reporter) viability, CellTiter-Fluor protease fluorescence, 24 h. Potency, µM (series often up to 56.7 µM), usual class: cytotoxic. actives 0.49% (n = 400,000); also: nearly all actives have a fitted effect of over 40% in size
Numbers without * were called inactive; i = inactive; ? = inconclusive; . = no result shown; ! = not confirmed by another sample. Compounds with a hit are over-represented: about 5.9% of the library has one in this group of screens. Calls follow the shape of the dose curve; as a rule, active = well fitted curve in the direction sought with a large enough effect; inconclusive = small, poorly fitted or top-dose-only effect, or another doubt; inactive = no such curve, though single readings can be large; an effect the other way counts as inactive or inconclusive. Potency is read from the fitted curve at half-maximal effect.

SMILES	ATXN2 expr inh	KB-V1 cytotox	HepG2 viability	TGFb SMAD3 inh	KB-3-1 tox	S2 tox
COc1cccc(NC(=O)CSc2nc3ccccc3c(=O)n2Cc2cccs2)c1	4%	5.2µM*	6%	?	i	i
CC(=O)Nc1ccc(NC(=O)C2CCN(S(=O)(=O)c3ccc4c(c3)OCCO4)CC2)cc1	1%	i	-1%	-12%	i	i
COc1ccc(-c2cccc(-c3cc(=O)oc4cc(OC)c(OC)c(OC)c34)c2)cc1	3%	23µM*	-22%	-18%	?	?
Cc1ccc(N(Cc2cccs2)C(=O)c2ccc(Br)o2)cc1	.	i	-37%	?	i	.
Cc1cc2[nH]c(=O)c(=O)[nH]c2cc1S(=O)(=O)Nc1cccc(C(F)(F)F)c1	6%	i	-5%	1%	i	i
COc1cc(/C=C2\CCC/C(=C\c3ccc(O)c(OC)c3)C2=O)ccc1O	?	?	10µM*!	?	?	.
Cc1ccc2nc3sc(C(=O)N4CCCc5ccccc54)c(N)c3cc2c1	6%	6.5µM*	-12%	5%	?	i
Cc1ccc(S(=O)(=O)N2CCN(CC(O)COc3ccccc3)CC2)cc1 (stereo not drawn)	-13%	?	6%	-3%	i	i
COc1ccc(NC(=O)NCCN2CCN(c3cc(OC)ccc3OC)CC2)cc1	-17%	i	-2%	-1%	i	?
O=S1(=O)c2ccc(Br)cc2N2CCC[C@H]2CN1Cc1ccccc1	-15%	5.2µM*	-18%	?	?	i
COc1ccc2c(c1)[N+](C)(C)C(C)(C)C=C2C	.	i	-4%	-3%	i	i
Cc1cccc2sc(N(Cc3cccnc3)C(=O)CCc3ccccc3)nc12	.	.	-33%	11µM*	.	.
CCN(CC)c1ccc(NC(=O)CCc2c(C)nc3ncnn3c2C)c(C)c1	3%	i	-10%	7%	i	i
CCN(CC)CCn1nc2c3c(cccc3c1=O)-c1ccccc1-2	10µM*	5.8µM*	-9%	?	?	?
O=c1ccc2cc(S(=O)(=O)Nc3ccc(F)c(Cl)c3)ccc2[nH]1	1%	i	-10%	29%	i	i
CN1CCN(c2ccc([N+](=O)[O-])cc2C(=O)c2ccccc2)CC1	-6%	?	-17%	-2%	?	?
COc1cccc(/C=C2/SC(=S)N(CCC(=O)N3CCOCC3)C2=O)c1	57%	?	-24%	-8%	16µM*	i
CC1(C(=O)Nc2cccc3c2CCCC3)CCN1C(=O)Cc1ccccc1Cl (stereo not drawn)	-10%	i	-18%	14%	i	?
CCOC(=O)N1CCN(C(=O)c2c(C)nn(-c3cccc(C)c3)c2-n2cccc2)CC1	.	i	-25%	-32%	i	.
COc1ccc(-c2c(C)nc3c(-c4ccccn4)cnn3c2N)cc1	48%	i	-37%	11µM*	i	i
CCCCC[C@@H](C)N1C[C@@H](COCc2ccccc2)Oc2cc(N3CCC[C@H]3COC)ccc2S1(=O)=O	15%	i	.	.	i	i
Cc1sc2ncnc(SCC(=O)N3CCCC3)c2c1C	0%	i	-19%	2%	i	i
CCOc1nc2ccccc2nc1NS(=O)(=O)c1ccc(Cl)cc1	-11%	i	-22%	-20%	i	i
O=C(NCc1ccc(F)cc1Cl)c1cc(=O)[nH]c2ccc(S(=O)(=O)N3CCCCC3)cc12	.	.	-5%	-10%	.	.
Cc1cccc(/C=N/Nc2ccc3ccccc3n2)c1	.	i	-68%	?	i	i
SMILES	ATXN2 expr inh	KB-V1 cytotox	HepG2 viability	TGFb SMAD3 inh	KB-3-1 tox	S2 tox
COc1ccc(C)cc1N(C)C(=O)c1c2c(nc3ccccc13)C(=O)N(C1CCCCC1)C2	.	i	-20%	55%	i	.
CCOC(=O)c1c(C)[nH]c(C)c1C(=O)CSc1nc2ccccc2[nH]1	3%	23µM*	8%	?	i	i
Cc1ccccc1N(CC(=O)NC1CCCC1)C(=O)c1oc(C(C)(C)C)cc1C	-36%	16µM*	-39%	-5%	i	i
O=C(/C=C/NNC(=O)c1ccccc1)c1ccc([N+](=O)[O-])cc1	7.5µM*	?	-49%	?	i	?
CC(C)(C)N1C(=O)c2ccccc2NC(=O)C1C(=O)NCCc1ccccc1F (stereo not drawn)	.	i	.	.	i	.
O=[S+]([O-])(Nc1ccccc1F)c1cccc(NC/C=C/c2ccccc2)c1	.	i	.	.	i	.
COc1cc(Br)cc(/C=N/NC(=O)Cc2ccc(C(F)(F)F)cc2[N+](=O)[O-])c1O	?	i	16µM*	10µM*	?	i
COc1ccc(OC)c(NC(=O)c2nnn(Cc3ccccc3C)c2N)c1	-12%	i	9%	15%	9.2µM*	i
NC1=NC(=O)C(Cc2cc(Cl)ccc2Cl)S1 (stereo not drawn)	23%	i	-28%	25%	i	i
COc1cc2ccccc2cc1C(=O)Nc1ccccc1N1CCN(S(C)(=O)=O)CC1	7%	4.1µM*	1%	-1%	i	i
CCCCC(O)/C=C(C)/C=C/C=C/C(=O)N1CCCC1=O (stereo not drawn)	15%	.	.	.	.	i
Cn1cc(C=CC(=O)c2cccc(F)c2)cc1C=CC(=O)NO	36%	.	.	.	.	.
COc1ccc(C(=O)C2CCN(S(=O)(=O)c3ccc4c(c3)OCCO4)CC2)cc1	-24%	23µM*	0%	-3%	?	i
COc1ccc(CNC(=O)c2sc(=O)n(Cc3ccc(-c4ccccc4)cc3)c2C)cc1OC	0%	9.2µM*	1%	-29%	?	i
COc1ccc(CC(N)c2csc(NC(=O)c3ccccc3OC)n2)cc1 (stereo not drawn)	22µM*	i	-49%	-21%	i	?
CCCN(c1ccc(C(C)C)cc1)S(=O)(=O)c1ccc2c(c1)CCN2C(=O)CC	-9%	i	-3%	0%	i	i
Cc1csc2nc(COC(=O)c3ccc(NC(=O)C(C)Oc4ccccc4)cc3)cc(=O)n12 (stereo not drawn)	.	.	-3%	-19%	.	.
Cc1ccc(C(C)C)c(OCCCN2C(=O)NC(C)(C)C2=O)c1	-1%	15µM*	-26%	?	i	i

Screening data deposited in PubChem BioAssay by National Center for Advancing Translational Sciences (NCATS).
